Results from PubChem BioAssay AID504327 (National Center for Advancing Translational Sciences (NCATS), 2011).
Where “and” joins values, the source holds several entries; their conditions need not be identical. Identical values can stand only once. In all, about 390,000 compounds went through this assay and about 820 (0.21%) were called active. A call without a number means that no potency is given here. Not shown: some 3% with an inconclusive outcome. The call rests on the fitted dose curve; in most records, active means well fitted inhibition curve with a large enough effect; inconclusive means small, poorly fitted or top-dose-only effect, or another doubt; inactive means no such curve, though single readings can be large or run the other way. The full list was thinned out, with actives kept by preference. More than one record can exist for a structure, and the calls need not agree. Non-standard residues stand in square brackets, D forms with d. Residues, ends and D or L forms follow the SMILES beside them. Groups on a side chain read outwards from the residue. *: point of attachment. X1 = CCC(C)C(N)C1=NC(C(=O)*)CS1; Orn = NCCC[CH](N)C(=O)O

molecular target: Histone acetyltransferase KAT2A (Homo sapiens) (UniProt Q92830); test: qHTS Assay for Inhibitors of GCN5L2; conditions: GCN5L2 HAT assay, ThioGlo1 CoA-SH fluorescence; series mostly up to 58.9 µM
Excerpt: Histone acetyltransferase (HAT) enzymes transfer a […] group from acetyl-coenzyme A to the epsilon-amino group of conserved lysine residues of N-terminal histone tails. Acetylation results in charge neutralization of this positively charged amino acid, decreasing interactions with the […] backbone and making the DNA more accessible for transcription. HATs have been recognized as an emerging drug target for treatment of cancer, diabetes, asthma, chronic obstructive pulmonary disease, cardiac disease, and viral infection. Protein identified with HAT activity include the […] like 2 (GCN5L2, a.ka. Histone acetyltransferase KAT2A) which acetylates histone H3 at Lys9, 14, 18, 13, and to lesser extent histones H4 and H2B. This activates transcription of the gene by modulating chromatin structure and installing the acetyllysine recognition mark for bromodomain-containing coactivator proteins.
A quantitative high throughput screen was developed to identify small molecule inhibitors. The assay is based on the principle that it measures formation of reduced CoA with the pro-fluorescent maleimide derivative ThioGlo1 that becomes fluorescent upon reaction with the free thiol of CoA.
A large number of artifacts are expected in this primary screen, compounded by the assay format (fluorescent artifacts) and by the high top concentration tested for each substance. This BioAssay data deposition should be used with caution, and counterscreen and secondary assay validation is essential since very few actives from the primary screen are expected to be true inhibitors of GCN5L2.
[2] Yasgar, et al. Compound Management for Quantitative High-Throughput Screening. JALA. 2008 Apr;13(2):79-89.
[3] Inglese, et al. Quantitative high-throughput screening: a titration-based approach that efficiently identifies biological activities in large chemical libraries. Proc Natl Acad Sci. 1;103(31):11473-8. 2006. PMID: 16864780
NIH Molecular Libraries Probe Production Network [MLPCN]
NIH Chemical Genomics Center [NCGC]
Structural Genomics Consortium (SGC)
To each well of a 1,536w plate, 3ul of GCN5L2 (final concentration 20nM, in 50mM HEPES, 0.1mM EDTA (pH 7.5), 0.01% Tween-20 buffer) are added using a Kalypsys dispenser. Only buffer is added to some wells as a control. A Kalypsys pin-tool transferred 23nl of library compound solution in DMSO to each well, as well as the control inhibit garcinol. . Following a 15 min incubation of enzyme with compounds at room temperature, 1ul mixture of ThioGlo1 (50uM final), H3(1-25) peptide (75uM final), and Acetyl-CoA (70uM final) is added. Plates are read immediately on the ViewLux (PerkinElmer) (Ex340nm/Em540nm) for a 0 min read, incubated for 20 min at room temperature, and read again on the ViewLux with the same settings. The initial read was carried out to identify compounds that are potentially fluorescent.
Potency means the concentration at half of the fitted maximal effect.

Sequence of Histone acetyltransferase KAT2A (Homo sapiens) (Q92830 whole entry, looked up): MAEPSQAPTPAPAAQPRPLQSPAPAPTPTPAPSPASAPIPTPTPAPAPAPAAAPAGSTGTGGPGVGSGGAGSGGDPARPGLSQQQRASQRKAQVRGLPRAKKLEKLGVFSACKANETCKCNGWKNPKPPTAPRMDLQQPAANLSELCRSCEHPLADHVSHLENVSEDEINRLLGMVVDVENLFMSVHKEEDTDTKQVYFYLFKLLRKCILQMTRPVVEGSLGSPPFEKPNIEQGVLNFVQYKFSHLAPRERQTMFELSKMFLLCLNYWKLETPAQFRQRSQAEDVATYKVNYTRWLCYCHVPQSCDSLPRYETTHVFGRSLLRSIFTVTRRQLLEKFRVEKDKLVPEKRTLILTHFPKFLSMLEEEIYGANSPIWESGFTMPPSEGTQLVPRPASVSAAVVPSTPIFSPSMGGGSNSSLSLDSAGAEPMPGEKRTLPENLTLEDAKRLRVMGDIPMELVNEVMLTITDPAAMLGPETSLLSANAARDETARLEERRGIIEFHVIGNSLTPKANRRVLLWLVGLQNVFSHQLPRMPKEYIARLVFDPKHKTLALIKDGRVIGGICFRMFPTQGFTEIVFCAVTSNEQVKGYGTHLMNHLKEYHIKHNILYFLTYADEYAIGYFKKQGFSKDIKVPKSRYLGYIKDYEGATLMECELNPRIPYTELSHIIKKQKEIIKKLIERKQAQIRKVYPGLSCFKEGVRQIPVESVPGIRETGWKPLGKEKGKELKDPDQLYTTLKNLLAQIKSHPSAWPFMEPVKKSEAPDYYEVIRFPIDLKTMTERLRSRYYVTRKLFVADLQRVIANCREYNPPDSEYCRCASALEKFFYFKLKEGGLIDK

Compound | Potency | activity change, negative = inhibition
O=c1c(-c2ccc(F)cc2)nc2cnc(N3CCNCC3)nc2n1Cc1cccs1 | inactive | 
C[C@@H]1O[C@@H](OC[C@H]2O[C@@H](Oc3cc(O)c4c(c3)O[C@H](c3ccc(O)c(O)c3)CC4=O)[C@H](O)[C@@H](O)[C@@H]2O)[C@H](O)[C@H](O)[C@H]1O | inactive | 
CCOC(=O)c1sc(=S)n2c1[nH]c(=O)c1ccc(C(=O)OC)cc12 | 35.5 µM (active) | 
CCNc1ncc2nc(CCc3ccccc3)c(=O)n(-c3ccc(OC)cc3)c2n1 | inactive | 
c1ccc2c(Nc3ccncc3)nc(-c3ccoc3)nc2c1 | inactive | 
Oc1ccc2c(c1)OCC1c3cc4c(cc3OC21)OCO4 (stereo unspecified) | inactive | 
CCCCOc1ccc(Cn2c(=O)oc3ccc(C)cc32)cc1OC | inactive | 
C[C@@H](O)[C@@H]1NC(=O)[C@H](CCCCN)NC(=O)[C@H](Cc2c[nH]c3ccccc23)NC(=O)[C@H](Cc2ccccc2)NC(=O)[C@H](Cc2ccccc2)NC(=O)[C@H](CC(N)=O)NC(=O)[C@H](CCCCN)NC(=O)[C@@H](NC(=O)[C@@H]2CCCN2)CSSC[C@@H](C(=O)N[C@@H](CCCCN)C(=O)O)NC(=O)[C@H](CO)NC(=O)[C@H](CO)NC(=O)[C@H](Cc2ccccc2)NC1=O | inactive | 
CC(C)c1cnc(NC(=O)Cc2ccccc2)s1 | inactive | 
COC(=O)N1CCC[C@@]2(CCN(C(=O)NC(C)C)C2)C1 | inactive | 
CCC(CCC(C)C1CCC2C3CC=C4CC(O)CC[C@@]4(C)C3CC[C@@]12C)C(C)C (stereo partly specified) | inactive | 
NCCCCC(N)C(=O)O (stereo unspecified) | inactive | 
COc1ccc2[nH]cc(CCNc3ncnc4ccc(-c5ccc(C(=O)N(C)C)cc5)cc34)c2c1 | inactive | 
CC(=O)CC(c1ccccc1)C1C(=O)Oc2ccccc2C1=O (stereo unspecified) | inactive | 
O=C(Nc1ccc(O)cc1)c1ccccc1O | inactive | 
COc1ccc(NC(=O)N2CC3(CCN(C(C)=O)CC3)C2)cc1 | inactive | 
COc1cccc(-c2cc(NCCc3c[nH]c4ccc(OC)cc34)ncn2)c1 | inactive | 
COc1ccc(CCCOC(Cn2ccnc2)c2ccc(OC)cc2)cc1 (stereo unspecified) | inactive | 
NNc1nnc(NN)c2ccccc12 | inactive | 
C=C1/C(=C\C=C2\CCCC3(C)C2CCC3C(C)/C=C/C(O)C2CC2)CC(O)CC1O (stereo unspecified) | inactive | 
CCOC(=O)Cn1c(=O)sc2cccc(Cl)c21 | inactive | 
CN1CCN(c2ncc3nc(-c4ccc(Cl)cc4)c(=O)n(-c4ccccc4)c3n2)CC1 | inactive | 

Compound | Potency | activity change, negative = inhibition
O=C(c1csnn1)N1CCC[C@@]2(CCN(c3cccc(-c4ccccc4)c3)C2)C1 | inactive | 
COc1ccccc1CCn1c(=O)c(-c2cn(C)c3ccccc23)nc2cncnc21 | inactive | 
O=C1OCCN1C(=O)[C@H]1[C@H](c2ccc(Cl)cc2)C(c2cccc(Cl)c2)=NN1c1ccc(Br)cc1 | inactive and 12.6 µM (active) | 
COCCNC(=O)Nc1ccc2nc(-c3ccco3)c(-c3ccco3)nc2c1 | 17.8 µM (active) | 
C[C@H]1CCC[C@@]2(C)CCCC[C@]12O | inactive | 
Cc1nc2cnc(N3CCN(C)CC3)nc2n(C[C@H]2CCCO2)c1=O | inactive | 
C=C1C(=CC=C2CCC[C@@]3(C)[C@@H]2CC[C@H]3[C@H](C)CCCC(C)C)C[C@@H](O)C[C@@H]1O | inactive | 
O=c1cc(-c2ccc(O)cc2)oc2c([C@@H]3O[C@H](CO)[C@@H](O)[C@H](O)[C@H]3O)c(O)cc(O)c12 | inactive | 
Cc1nc2cnc(N3CCN(C)CC3)nc2n(CCC#N)c1=O | inactive | 
CC(O)[C@@H](N)C(=O)O (stereo partly specified) | inactive | 
CNc1ncnc2ccc(-c3cccc(NS(C)(=O)=O)c3)cc12 | inactive | 
COc1ccc(CNc2ncnc3ccc(-c4cccnc4)cc23)c(OC)c1 | inactive | 
O=C(Nc1c(C(=O)N2CCCCC2)cnn1-c1ccccc1)c1ccco1 | 17.8 µM (active) | 
O=C1NS(=O)(=O)c2ccccc21 | inactive | 
C[C@@H]1C(c2ccc(F)cc2)=NN(c2ccc(Br)cc2)[C@H]1C(=O)N1CCOC1=O | inactive | 
O=S(O)S(=O)(=O)O | inactive | 
Cc1csc(-c2nc3ccccc3n2C)n1 | inactive | 
CN1CCN2c3ccccc3Cc3ccccc3[C@@H]2C1 | inactive | 
CC(CCC(=O)O)C1CCC2C3C(O)C[C@@H]4CC(O)CC[C@@]4(C)C3CC[C@@]12C (stereo partly specified) | inactive | 
Cc1ccccc1CSCCNC(=O)c1ccc(Cl)c(S(=O)(=O)N2CCOCC2)c1 | inactive | 
Cc1ccc(S(=O)(=O)N2CCCCC2)cc1NC(=O)c1cccnc1 | inactive | 
CCC(C)C(N)C1=NC(C(=O)NC(CC(C)C)C(=O)NC(CCC(=O)O)C(=O)NC(C(=O)NCCCCC2NC(=O)C(CC(N)=O)NC(=O)C(CC(=O)O)NC(=O)C(Cc3cnc[nH]3)NC(=O)C(Cc3ccccc3)NC(=O)C(C(C)CC)NC(=O)C(CCCN)NC2=O)C(C)CC)CS1 (stereo not drawn) (cyclo(DNK([Ile-Glu-Leu-X1])[Orn]IFH); configuration not given here) | inactive | 

Compound | Potency | activity change, negative = inhibition
CC1CC[C@@]23CCC4(C)[C@@]5(C)CCC6C(C)(C)C(O)CC[C@@]6(C)C5C=C[C@@]4(OC2=O)C3C1C (stereo partly specified) | inactive | 
CCOCCOC(=O)C(C)Oc1ccc(Oc2ncc(C(F)(F)F)cc2Cl)cc1 (stereo unspecified) | inactive | 
O=c1c(CCc2ccccc2)nc2cncnc2n1C1CC1 | inactive | 
COC(=O)CC1C(C)(C)C(OC(C)=O)C2CC3=C4CC(=O)OC(c5ccoc5)[C@]4(C)CCC3[C@@]1(C)C2=O (stereo partly specified) | inactive | 
Cc1ccc(C)c(NC(=O)COC(=O)Cn2c(C)csc2=O)c1 | inactive | 
COCCNc1ncnc2ccc(-c3cccnc3)cc12 | inactive | 
Cc1cnc(CNc2cc(-c3c(C)noc3C)ncn2)cn1 | inactive | 
Cn1cc(-c2nc3cncnc3n(-c3ccccc3)c2=O)c2ccccc21 | inactive | 
O=c1cnc2cnc(Nc3ccccc3)nc2n1Cc1ccc(F)cc1 | inactive | 
O=P(O)(O)C(O)c1ccc2ccccc2c1 (stereo unspecified) | inactive | 
COc1ccccc1CNC(=O)c1ccc(N(C)S(=O)(=O)c2ccc(C)cc2)cc1 | inactive | 
O=C(NCc1ccccn1)c1ccc2nc(-c3ccco3)c(-c3ccco3)nc2c1 | 11.2 µM (active) | 
CC1OC(OCC2OC(Oc3c(-c4ccc(O)c(O)c4)oc4cc(O)cc(O)c4c3=O)C(O)C(O)C2O)[C@@H](O)C(O)C1O (stereo partly specified) | inactive | 
CC(C)(O/N=C(\C(=O)N[C@@H]1C(=O)N2C(C(=O)[O-])=C(C[n+]3ccccc3)CS[C@@H]12)c1csc(N)n1)C(=O)O | inactive | 
Cn1cc(-c2nc3cnc(N4CCNCC4)nc3n(CCC#N)c2=O)c2ccccc21 | inactive | 
CC1=C/C(=N\OS(=O)(=O)c2ccccc2)C=CC1=O | 14.1 µM (active) | 
Cc1ccc(/C(=C/CN2CCCC2)c2ccccn2)cc1 | inactive | 
COCC(=O)N1CCC2(CCCN(c3ccccc3)C2)CC1 | inactive | 
C[C@@H]1C[C@H]2[C@@H]3C[C@H](F)C4=CC(=O)C=C[C@@]4(C)[C@]3(F)[C@H](O)C[C@]2(C)[C@@]1(O)C(=O)CO | inactive | 
CC(=O)N1CCN(C(=O)c2cc(-c3ccc(C)o3)nc3ccccc23)CC1 | 20 µM (active) | 
CC1C(O)CC2C(C(=O)O)=CO[C@@H](O[C@H]3OC(CO)C(O)C(O)C3O)C21 (stereo partly specified) | inactive | 
O=C(O)C(O)[C@@](O)(Cc1ccc(O)cc1)C(=O)O (stereo partly specified) | inactive | 

Compound | Potency | activity change, negative = inhibition
O=c1[nH]c(=S)[nH]c2[nH]c(=S)[nH]c12 | 4.47 µM (active) and 3.55 µM (active) | 
Cc1ccccc1CSCCNC(=O)c1ccc(N(C)S(=O)(=O)c2ccccc2)cc1 | 2.24 µM (active) | 
Cc1ccccc1-c1ccc(C(=O)O)s1 |  | -15.4% [at 135 µM] (inactive)
O=P(O)(O)OC[C@H](O)CO | inactive | 
Cc1c(C(=O)OC(C)C)sc(NC(=O)c2cccnc2)c1C#N | 3.16 µM (active) | 
CCOC(=O)c1sc(NC(=O)CSc2nc(C)cc(C(F)(F)F)n2)c(C#N)c1C | inactive | 
O=C(c1cc(C(F)(F)F)cc(C(F)(F)F)c1)N1CCC2(CCCN(c3ccccn3)C2)CC1 | inactive | 
CC(O)COc1ccccc1 (stereo unspecified) | inactive | 
Cc1cc2nn(-c3ccc(Cl)cc3)nc2cc1NC(=O)C(C)C | inactive | 
C=C(C)C1CC=C(C)C(O)C1 (stereo unspecified) | inactive | 
COc1ccccc1N1CCN(C[C@@H]2CN3C(=O)N(C)c4ccccc4C3=N2)CC1 | inactive | 
CCCCC/C=C\C/C=C\CCCCCCCCCC(=O)O | inactive | 
O=C(c1cccnc1)N(c1cc2sc(=O)oc2c2ccccc12)S(=O)(=O)c1ccccc1 | 31.6 µM (active) | 
COc1cccc(Cn2c(=O)c(-c3cc(F)cc(F)c3)nc3cnc(OC)nc32)c1 | inactive | 
Nc1ncnc2c1c(I)cn2[C@@H]1C[C@H](N)[C@@H](O)[C@H]1O | inactive | 
Nc1nc2[nH]c(=O)c(=O)[nH]c2c(=O)[nH]1 | inactive | 
NCCC(=O)c1ccccc1N | inactive | 
CCCc1cc(=S)n2c([nH]c3ccccc32)c1C#N | 22.4 µM (active) | 
O=C1OC(C(O)CO)C(O)=C1O (stereo unspecified) | inactive | 
Brc1ccc(C2=NCCC(c3ccccc3)O2)cc1 (stereo unspecified) | inactive | 
